Assay results published in PubChem BioAssay.
Some of the results follow. The source made the active and inactive calls.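 Rule for the calls, unless noted: active = over 150 percent of DMSO response; inconclusive = yeast strain measured with under 70 events; inactive = the rest.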

Legend:
[1] = reduced mouse 2C T cell binding to pMHC/ICAM-1 vesicles – MLPCN validation set, flow cytometry, LFA-1/ICAM-1 modulator project, pilot screen (AID 2523;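 active = response below a set limit, under 55% cells CD8-positive and vesicle-bound, and CD8 cells' 90th-percentile brightness under 279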;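 for vesicle binding response: mean PE anti-B7-1 fluorescence of CD8+ cells relative to row control; 100% = QL9-loaded vesicles with DMSO vehicle in the same plate row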); details: 2C mouse CD8+ T cells, at 7 µM, stronger effect = lower value; double positive events: measured here: CD8+/vesicle+ event percentage
[2] = biological target: Integrin beta-1 (Homo sapiens) + Integrin alpha-4 (Homo sapiens) (UniProt P13612+P05556); assay: alpha4beta1 integrin LIBS antibody binding reduction – U937 cells, HUTS-21 mAb, flow cytometry, validation set, VLA-4 allosteric modulator project, pilot screen (AID 2674;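 active = inhibition above 50%, about 3 SD of the validation set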;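 note: antibody binding induced by the VLA-4 ligand LDV present at three times its Kd; 0% = LDV ligand with antibody and no compound and 100% = antibody without LDV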); details: HUTS-21 LIBS mAb binding, at 6.7 µM, stronger effect = higher value, binding induced by LDV ligand
[3] = biological target: Beta-adrenergic receptor kinase 1 (Homo sapiens) (UniProt P25098); assay: GRK2 binders displacing RNA aptamer, biochemical, validation, human GRK2, bead flow cytometry (AID 488806;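 active = aptamer binding inhibition above 30%, about 3 SD of noise from non-fluorescent compounds; inactive = inhibition at or below 30%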); details: bead-bound GRK2, FAM-aptamer displacement, at 10 µM, stronger effect = higher value
[4] = biological target: Beta-2 adrenergic receptor (Homo sapiens) (UniProt P07550); assay: agonist-induced loss of surface beta2AR – cell-based, FAP fluorogen, flow cytometry, validation set, pilot screen (AID 504459;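 active = percent response above 42, roughly 3 SD of non-fluorescent test compounds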;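 note: agonist-driven loss of surface beta2AR via internalization measured by FAP dye flow cytometry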); details: Am2.2-beta2AR cells, at 10 µM, stronger effect = higher value
[5] = biological target: AP-2 complex subunit beta (Homo sapiens) (UniProt P63010); assay: beta-arrestin/AP2 interaction blockers – biochemical, validation set, GST-AP2 beads, flow cytometry, pilot screen (AID 504541;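 active = inhibition above 54%, about 3 SD of non-fluorescent compounds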;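 note: AP2 carries R879A mutation and is captured from E. coli lysate; bead-bound FITC arrestin peptide fluorescence measuring arrestin peptide binding to AP2; 0% = DMSO wells and 100% = excess unlabeled arrestin peptide control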); details: FITC arrestin peptide, at 10 µM, stronger effect = higher value, AP2 beta2 appendage fragment, R879A mutant
[6] = cytosolic pH regulators acting via V-ATPase – S. cerevisiae, pHLuorin, HTS validation (AID 504600; in the data active = response above about 15%;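 note: plate controls were DMSO for no effect and reference compound for full effect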); details: V-ATPase proton transport, at 10 µM, stronger effect = higher value
[7] = test system: anti-desmoglein-3 scFv antibody binding to human DSG3; assay: blockers of pathogenic pemphigus antibody–desmoglein-3 binding – biochemical, validation compound set, bead-based, flow cytometry, pilot screen (AID 588368;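 active = binding below the plate cutoff, the plate median minus 3 SD, with a reading above zero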;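 note: signal is the median channel fluorescence of bead-bound GFP antibody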); details: Protein G beads, DSG3-Fc, scFv-GFP binding, at 10 µM, stronger effect = lower value
[8] = Nile Red efflux blockade in pump-expressing yeast – validation compound set, multiplex, phenotypic, pilot screen (AID 588506;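 active = efflux inhibition above 0.42, the validation set average plus 4 SD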;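 note: Nile Red retained in cells so higher fluorescence means more efflux inhibition; 0 = negative control wells and 1 = enniatin B 25 µM full block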); details: S. cerevisiae pump-expressing triplex, Nile Red efflux flow cytometry; at 10 µM; stronger effect = higher value; the pumps come from Candida albicans
[9] = biological target: ATP-binding cassette sub-family B member 6 (Homo sapiens) (UniProt Q9NP58); assay: blockers of ABCB6-driven porphyrin uptake – K562-ABCB6 cells, flow cytometry, validation set, pilot screen (AID 588550;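 active = inhibition above the screen-wide mean plus 3 SD, about 51%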;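 note: 0% = DMSO wells and 100% = benzethonium chloride 70 µM positive control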); details: K562-ABCB6 porphyrin accumulation, 1 h, at 10 µM, stronger effect = higher value
[10] = AML differentiation inducers, ER-HoxA9 marrow cells – cell-based, GFP/MAC1 double positive, flow cytometry, validation set, primary screen (AID 588685;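 active = differentiation response of at least 50%, scaled between solvent and reference control, from cells with both markers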;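 note: compound exposure lasts four days before antibody staining and flow analysis; 0% = DMSO wells and 100% = 5 µM fulvestrant positive control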); details: stronger effect = higher value, normalized: vehicle 0, fulvestrant 100
[11] = yeast TOR reporter LAP4-GFP level changes – cell-based, second cherry pick, flow cytometry, confirmation (AID 2621;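 active = GFP signal as percent of the solvent control above about 150%, meaning raised reporter expression, limit read from the data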;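 note: ratio of well median GFP fluorescence to plate DMSO mean so 100% = DMSO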); details: S. cerevisiae LAP4-GFP strain, 3 h, at 10 µM, stronger effect = higher value
[12] = TOR pathway reporter MEP2-GFP, hit retest – S. cerevisiae, flow cytometry GFP, second cherry picks, confirmation (AID 2622;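 active = GFP signal above 150% of the solvent control wells, that is a rise of more than half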;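 note: median channel GFP fluorescence of all gated yeast cells per well; ratio of median GFP to plate DMSO average so 100% = DMSO level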); details: S. cerevisiae MEP2-GFP strain, 3 h, at 10 µM, stronger effect = higher value
[13] = retest of hits on RPL19A-GFP strain – cell-based, S. cerevisiae, flow cytometry, second cherry pick, confirmation (AID 2623;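 active = under 65% GFP response relative to DMSO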;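 note: median GFP channel fluorescence per well over the all cells gate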); details: 3 h, at 10 µM, stronger effect = lower value, 100% means same as DMSO wells
[14] = yeast TOR pathway CIT2-GFP reporter modulation – flow cytometry, second cherry pick, single plex, confirmation (AID 2624;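 active = GFP response vs DMSO above about 150%, limit read from the data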;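 note: median green fluorescence per well over all gated yeast cells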); details: S. cerevisiae CIT2-GFP strain, 3 h, at 10 µM, stronger effect = higher value, DMSO control wells read 100%
[15] = yeast AGP1-GFP fluorescence change, single-dose confirmation – cell-based, flow cytometry, S. cerevisiae, cherry pick set 2 (AID 2643);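 note: median GFP channel fluorescence over all cells without mother daughter split; sample median GFP divided by mean DMSO control so 100% equals DMSO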; details: S. cerevisiae AGP1-GFP strain, 3 h, at 10 µM, stronger effect = higher value
[16] = calorie-restriction mimetic ROS inhibitors, yeast – validation compound set, pilot screen (AID 2706;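 active = superoxide response below 65% of plate, a cut near 3 SD across the whole screen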;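 note: yeast exposed to compound for one week at 30 degrees C before staining; 100% = mean of all compound wells on the same plate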); details: S. cerevisiae aging, superoxide DHE fluorescence; at 10 µM, stronger effect = lower value

AP-2 complex subunit beta (Homo sapiens), sequence (P63010 whole entry, looked up, the tested form may be a part, one chain of several): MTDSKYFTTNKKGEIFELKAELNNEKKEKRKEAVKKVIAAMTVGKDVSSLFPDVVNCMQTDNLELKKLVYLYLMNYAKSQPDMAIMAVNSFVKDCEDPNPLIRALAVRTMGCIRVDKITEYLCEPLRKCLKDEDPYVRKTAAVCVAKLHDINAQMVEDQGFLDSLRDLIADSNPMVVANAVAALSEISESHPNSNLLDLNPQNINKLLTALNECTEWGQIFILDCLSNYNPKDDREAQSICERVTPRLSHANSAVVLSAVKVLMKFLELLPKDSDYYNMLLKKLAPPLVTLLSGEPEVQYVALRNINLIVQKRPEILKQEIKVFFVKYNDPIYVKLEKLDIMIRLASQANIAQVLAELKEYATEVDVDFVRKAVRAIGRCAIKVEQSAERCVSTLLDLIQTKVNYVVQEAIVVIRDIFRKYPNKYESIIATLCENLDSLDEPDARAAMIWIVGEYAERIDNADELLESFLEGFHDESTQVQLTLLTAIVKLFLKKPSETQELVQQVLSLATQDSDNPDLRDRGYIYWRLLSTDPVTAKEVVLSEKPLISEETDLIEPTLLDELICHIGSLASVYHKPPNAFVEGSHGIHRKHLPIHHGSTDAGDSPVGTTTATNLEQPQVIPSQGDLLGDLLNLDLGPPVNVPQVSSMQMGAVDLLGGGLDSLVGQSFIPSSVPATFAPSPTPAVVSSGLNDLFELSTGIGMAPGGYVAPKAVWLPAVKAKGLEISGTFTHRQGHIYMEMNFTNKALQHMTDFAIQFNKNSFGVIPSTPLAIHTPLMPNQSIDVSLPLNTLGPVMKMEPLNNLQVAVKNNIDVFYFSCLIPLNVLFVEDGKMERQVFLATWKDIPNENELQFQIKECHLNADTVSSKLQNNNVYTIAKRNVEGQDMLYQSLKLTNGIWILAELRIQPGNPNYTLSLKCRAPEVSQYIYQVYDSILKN
Beta-adrenergic receptor kinase 1 (Homo sapiens), sequence (P25098 whole entry, looked up): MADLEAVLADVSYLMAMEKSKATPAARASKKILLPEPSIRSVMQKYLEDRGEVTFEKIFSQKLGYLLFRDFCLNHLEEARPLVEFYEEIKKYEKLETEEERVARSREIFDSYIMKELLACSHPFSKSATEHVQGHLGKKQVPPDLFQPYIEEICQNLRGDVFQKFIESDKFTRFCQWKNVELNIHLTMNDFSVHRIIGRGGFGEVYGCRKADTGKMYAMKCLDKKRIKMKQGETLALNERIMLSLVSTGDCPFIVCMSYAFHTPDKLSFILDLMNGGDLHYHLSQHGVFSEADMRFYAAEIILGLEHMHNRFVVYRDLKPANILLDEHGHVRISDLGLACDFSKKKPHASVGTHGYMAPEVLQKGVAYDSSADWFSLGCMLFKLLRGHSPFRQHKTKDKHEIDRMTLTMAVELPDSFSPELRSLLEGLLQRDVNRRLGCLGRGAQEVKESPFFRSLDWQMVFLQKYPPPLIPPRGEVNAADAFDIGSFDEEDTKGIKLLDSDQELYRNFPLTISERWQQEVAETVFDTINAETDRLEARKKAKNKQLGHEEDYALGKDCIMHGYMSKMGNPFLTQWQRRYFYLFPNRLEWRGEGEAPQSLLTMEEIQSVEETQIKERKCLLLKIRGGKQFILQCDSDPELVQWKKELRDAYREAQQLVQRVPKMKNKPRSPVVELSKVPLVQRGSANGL
Integrin beta-1 (Homo sapiens) + Integrin alpha-4 (Homo sapiens), sequence (P05556 whole entry, looked up): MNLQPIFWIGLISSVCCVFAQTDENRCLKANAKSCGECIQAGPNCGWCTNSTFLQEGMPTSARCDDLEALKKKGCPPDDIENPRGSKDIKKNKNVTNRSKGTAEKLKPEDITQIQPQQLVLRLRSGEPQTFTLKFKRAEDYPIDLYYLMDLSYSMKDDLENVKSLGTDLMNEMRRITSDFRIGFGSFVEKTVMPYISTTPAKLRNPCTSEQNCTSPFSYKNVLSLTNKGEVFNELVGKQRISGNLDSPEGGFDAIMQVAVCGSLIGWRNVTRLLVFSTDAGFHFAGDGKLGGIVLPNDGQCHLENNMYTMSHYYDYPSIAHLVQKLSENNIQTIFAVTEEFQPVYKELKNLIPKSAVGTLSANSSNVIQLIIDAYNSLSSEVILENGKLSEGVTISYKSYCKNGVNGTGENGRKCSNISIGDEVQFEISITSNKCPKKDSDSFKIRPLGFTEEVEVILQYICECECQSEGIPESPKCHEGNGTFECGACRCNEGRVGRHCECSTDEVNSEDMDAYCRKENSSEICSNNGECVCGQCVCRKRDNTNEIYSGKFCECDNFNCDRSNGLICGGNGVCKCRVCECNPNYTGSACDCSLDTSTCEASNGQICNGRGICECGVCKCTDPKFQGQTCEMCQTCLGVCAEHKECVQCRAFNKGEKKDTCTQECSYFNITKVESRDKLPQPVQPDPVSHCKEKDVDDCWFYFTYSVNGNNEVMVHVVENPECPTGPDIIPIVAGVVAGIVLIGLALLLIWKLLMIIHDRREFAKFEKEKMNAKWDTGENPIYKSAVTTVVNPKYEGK
Integrin beta-1 (Homo sapiens) + Integrin alpha-4 (Homo sapiens), sequence (P13612 whole entry, looked up): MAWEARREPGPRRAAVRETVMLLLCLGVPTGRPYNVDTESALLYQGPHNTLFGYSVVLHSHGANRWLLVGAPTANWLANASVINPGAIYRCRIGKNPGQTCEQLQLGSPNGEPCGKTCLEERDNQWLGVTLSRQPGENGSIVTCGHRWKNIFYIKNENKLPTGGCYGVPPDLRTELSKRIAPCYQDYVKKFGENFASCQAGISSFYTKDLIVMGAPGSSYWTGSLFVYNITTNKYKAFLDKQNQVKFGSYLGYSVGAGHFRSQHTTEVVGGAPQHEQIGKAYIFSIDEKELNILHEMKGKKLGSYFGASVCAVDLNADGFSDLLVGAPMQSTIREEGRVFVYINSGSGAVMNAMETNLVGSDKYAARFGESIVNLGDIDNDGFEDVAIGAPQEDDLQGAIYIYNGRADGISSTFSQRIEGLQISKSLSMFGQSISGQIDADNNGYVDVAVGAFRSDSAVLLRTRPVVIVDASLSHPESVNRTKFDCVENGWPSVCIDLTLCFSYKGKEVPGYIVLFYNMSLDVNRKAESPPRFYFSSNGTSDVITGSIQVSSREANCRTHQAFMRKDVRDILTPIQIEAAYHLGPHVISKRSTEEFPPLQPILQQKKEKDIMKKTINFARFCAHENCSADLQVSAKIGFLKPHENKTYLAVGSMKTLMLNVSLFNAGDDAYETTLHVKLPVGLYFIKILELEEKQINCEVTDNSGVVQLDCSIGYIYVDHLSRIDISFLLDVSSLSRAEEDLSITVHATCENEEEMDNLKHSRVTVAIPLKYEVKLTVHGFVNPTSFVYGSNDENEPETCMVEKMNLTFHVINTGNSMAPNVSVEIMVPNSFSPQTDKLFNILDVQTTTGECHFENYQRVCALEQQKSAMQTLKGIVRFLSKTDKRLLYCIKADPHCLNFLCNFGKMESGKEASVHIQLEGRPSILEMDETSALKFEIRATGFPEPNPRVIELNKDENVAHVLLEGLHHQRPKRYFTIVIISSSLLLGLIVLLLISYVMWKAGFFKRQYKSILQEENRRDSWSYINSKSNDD
ATP-binding cassette sub-family B member 6 (Homo sapiens), sequence (Q9NP58 whole entry, looked up): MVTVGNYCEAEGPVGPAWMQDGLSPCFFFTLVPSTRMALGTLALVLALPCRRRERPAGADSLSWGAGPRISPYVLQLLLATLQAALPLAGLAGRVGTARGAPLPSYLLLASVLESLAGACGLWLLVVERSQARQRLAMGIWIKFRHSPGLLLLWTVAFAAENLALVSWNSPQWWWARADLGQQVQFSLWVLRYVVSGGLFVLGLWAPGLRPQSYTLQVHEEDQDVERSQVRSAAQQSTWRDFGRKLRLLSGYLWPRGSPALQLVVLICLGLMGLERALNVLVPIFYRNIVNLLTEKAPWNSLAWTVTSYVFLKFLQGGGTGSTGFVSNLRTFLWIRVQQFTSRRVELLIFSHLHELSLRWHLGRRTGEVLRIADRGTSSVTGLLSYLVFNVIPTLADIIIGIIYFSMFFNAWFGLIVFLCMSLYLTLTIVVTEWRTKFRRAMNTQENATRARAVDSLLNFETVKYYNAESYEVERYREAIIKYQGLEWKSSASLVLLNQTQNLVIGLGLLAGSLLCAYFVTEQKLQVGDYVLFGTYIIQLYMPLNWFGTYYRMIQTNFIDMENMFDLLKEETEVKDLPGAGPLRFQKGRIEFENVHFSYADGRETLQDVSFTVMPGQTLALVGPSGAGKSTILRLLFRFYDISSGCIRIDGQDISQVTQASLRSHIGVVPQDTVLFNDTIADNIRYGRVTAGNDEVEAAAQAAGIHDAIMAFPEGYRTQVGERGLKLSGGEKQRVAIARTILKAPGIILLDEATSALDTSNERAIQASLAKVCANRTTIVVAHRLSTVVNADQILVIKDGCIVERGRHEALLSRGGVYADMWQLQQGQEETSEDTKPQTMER
Beta-2 adrenergic receptor (Homo sapiens), sequence (P07550 whole entry, looked up): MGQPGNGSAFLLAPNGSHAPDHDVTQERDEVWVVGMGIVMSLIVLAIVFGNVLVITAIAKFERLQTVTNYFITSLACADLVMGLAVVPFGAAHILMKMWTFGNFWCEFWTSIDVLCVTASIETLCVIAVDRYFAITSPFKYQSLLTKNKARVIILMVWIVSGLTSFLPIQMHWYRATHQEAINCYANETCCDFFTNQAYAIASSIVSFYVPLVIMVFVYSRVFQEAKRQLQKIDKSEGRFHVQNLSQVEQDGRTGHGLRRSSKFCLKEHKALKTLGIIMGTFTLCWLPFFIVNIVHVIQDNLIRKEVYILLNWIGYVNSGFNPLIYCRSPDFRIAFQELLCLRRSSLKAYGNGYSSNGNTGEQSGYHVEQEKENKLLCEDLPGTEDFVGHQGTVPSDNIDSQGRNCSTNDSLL

CNc1nc(N(C)C)nc(N(C)C)n1
inactive: vesicle binding response [1] 64.3% | inhibition [2] -2.53% | aptamer binding inhibition [3] -1% | response [4] 8.29% | inhibition [5] 14.9% | response [6] 3.55% | binding (% of control) [7] 107% | inhibition [9] 11% | differentiation response [10] 41.3%
62.1%: double positive events [1]
active: efflux inhibition (fraction of control) [8] 0.92

O=C(NCCN1CCCCC1)c1c(O)c2ccccc2[nH]c1=O
61.8%: double positive events [1]
inactive: vesicle binding response [1] 38% | inhibition [2] -6.68% | aptamer binding inhibition [3] -4% | response [4] 0.73% | inhibition [5] 5.65% | response [6] 3.25% | binding (% of control) [7] 109% | inhibition [9] -4% | differentiation response [10] 21.8%
active: efflux inhibition (fraction of control) [8] 0.49

COC(=O)C[n+]1cccc2ccccc21
inactive: GFP response vs DMSO [11] 106% | GFP response vs DMSO [12] 103% | GFP response vs DMSO [13] 100% | GFP response vs DMSO [14] 118% | percent response vs DMSO [15] 105%

Cc1cc(C)c2nc3nc(C)cc(C)c3c(N)c2c1
inactive: GFP response vs DMSO [11] 99% | GFP response vs DMSO [12] 103% | GFP response vs DMSO [13] 76.7% | GFP response vs DMSO [14] 93.9% | percent response vs DMSO [15] 75.9%

Cc1[nH]c2ccccc2c1C(=O)CN1CCCC1
inactive: vesicle binding response [1] 26% | inhibition [2] -4.6% | aptamer binding inhibition [3] -4% | response [4] 7.28% | inhibition [5] 4.83% | response [6] -0.48% | binding (% of control) [7] 110% | efflux inhibition (fraction of control) [8] 0.24 | inhibition [9] 48% | differentiation response [10] 28.6%
61.6%: double positive events [1]

CCn1c(SCCC(C)C)nnc1-c1c[nH]c2ccccc12
inactive: GFP response vs DMSO [11] 95.2% | GFP response vs DMSO [12] 96.1% | GFP response vs DMSO [13] 96.3% | GFP response vs DMSO [14] 100% | percent response vs DMSO [15] 96.7%

CCC(=C/c1sc2ccc3ccccc3c2[n+]1C)/C=C1\Sc2ccc3ccccc3c2N1C
inactive: GFP response vs DMSO [13] 451% | percent response vs DMSO [15] 98.8%
active: GFP response vs DMSO [11] 2930% | GFP response vs DMSO [12] 285% | GFP response vs DMSO [14] 303%

Cc1ccc2nc(N(CCN(C)C)C(=O)C3=COCCO3)sc2c1
inactive: GFP response vs DMSO [11] 102% | GFP response vs DMSO [12] 105% | GFP response vs DMSO [13] 98.9% | GFP response vs DMSO [14] 103% | percent response vs DMSO [15] 104%

C(=C\c1ccccc1)/CN1CCN(C(c2ccccc2)c2ccccc2)CC1
66.7%: double positive events [1]
inactive: inhibition [2] -1.3% | superoxide response (% of plate) [16] 86.5% | aptamer binding inhibition [3] 0% | response [4] 11.4% | inhibition [5] 0.96% | response [6] 0.39% | binding (% of control) [7] 120% | efflux inhibition (fraction of control) [8] -0.24 | inhibition [9] 16% | differentiation response [10] 1.64%

COc1ccc(CCNC(=O)CS(=O)(=O)Cc2nc(-c3ccc(C)cc3)oc2C)cc1OC
inactive: GFP response vs DMSO [11] 103% | GFP response vs DMSO [12] 99.6% | GFP response vs DMSO [13] 95.5% | GFP response vs DMSO [14] 100% | percent response vs DMSO [15] 101%

CN(Cc1ccccc1)C(=O)C(=O)c1cn(CC(=O)N2CCCC2)c2ccccc12
inactive: GFP response vs DMSO [11] 103% | GFP response vs DMSO [12] 96.1% | GFP response vs DMSO [13] 95% | GFP response vs DMSO [14] 103% | percent response vs DMSO [15] 98.3%

CN1CCc2cccc3c2[C@H]1Cc1ccc(O)c(O)c1-3
61%: double positive events [1]
inactive: vesicle binding response [1] 187% | inhibition [2] -17.1% | aptamer binding inhibition [3] 4% | response [4] 6.81% | inhibition [5] 3.9% | response [6] 2.95% | binding (% of control) [7] 94.3% | efflux inhibition (fraction of control) [8] 0.08 | inhibition [9] -1% | differentiation response [10] 20.8%
